Screening data: PubChem, Center for Chemical Genomics, University of Michigan
Many of the other results were omitted from the sample, so hits are more common in it than they were.
Dicer processing – inhibitors of human Dicer processing of pre-microRNA. Q9UPY3. hit rate 6% among 47,000. z-score at 25 µM. cat-ELCCA pre-miR-21 Dicer processing, chemiluminescence; hits give high values; in the data active = z-score above about 3, passing the limit was not always enough;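 also: higher signal means more uncleaved substrate so more Dicer inhibition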
Each line names hits and unclear results; the compound was inactive in the other large screens; ! = not confirmed by another sample.

CC(CCc1ccc(O)cc1)NCCc1ccc(O)c(O)c1 (configuration not stated)	Dicer processing 7!
COC(=O)COc1ccc2c(=O)c(Oc3ccccc3Br)c(C(F)(F)F)oc2c1	Dicer processing 3.5
COc1c(Cl)cccc1-c1cn2ccc(C)cc2n1	Dicer processing 5.87
CC(=O)c1c(C)nc(-c2ccc(Cl)cc2)nc1SCc1ccccc1	none
COC(=O)c1c(C)oc2ccc(NS(=O)(=O)c3ccc(Br)cc3)cc12	none
COc1ccc(C2C/C(=N/O)C(C)C(c3ccc(OC)cc3)N2)cc1 (configuration not stated)	none
COc1ccc(O)c(C2=NN3C(C2)c2ccccc2OC3c2cccnc2)c1 (configuration not stated)	none
O=C1c2ccccc2C(=O)N1SSN1C(=O)c2ccccc2C1=O	none
O=c1[nH]nc(Sc2cc(C(F)(F)F)ccn2)n1-c1ccccc1C(F)(F)F	none
O=C(Nc1nc2c(ccc3ccccc32)s1)c1ccco1	Dicer processing 5.7
Cc1ccc(S(=O)(=O)Nc2ccc3oc(=O)sc3c2)c(C)c1	none
COc1cccc(C2/C(=C(\O)c3ccc(Cl)cc3)C(=O)C(=O)N2CCCn2ccnc2)c1 (configuration not stated)	none
N#CCCN(Cc1ccccc1)S(=O)(=O)c1ccccc1	none
CS/C(=N\S(=O)(=O)c1ccc(-n2nc(C(F)(F)F)cc2-c2cccs2)cc1)N1CCCC1	none
O=C(Cn1nnc2sc3c(c2c1=O)CCCC3)Nc1ccc(Cl)cc1	none
CCOC(=O)c1c(NC(C)=O)sc(C(=O)CC)c1C	Dicer processing 6.1
C=CCOC(=O)c1sc(N2C(=O)c3oc4ccccc4c(=O)c3C2c2ccc(C)cc2)nc1C (configuration not stated)	none
CSc1ccc(C2C3=C(CCCC3=O)Nc3ccccc3N2C(=O)c2ccccc2)cc1 (configuration not stated)	none
CCCCCCCC(=O)Nc1nc2c(s1)CCc1cc(OC)ccc1-2	none
CCCn1c(NCc2cccc(Br)c2)nc2ccccc21	none
CSc1nc(NC(=O)NS(=O)(=O)c2ccccc2Cl)nc(C2CC2)n1	none
CC(C)S(=O)(=O)c1csc(NC(=O)Nc2ccccc2Cl)c1Cl	Dicer processing 3.8
CCCc1[nH]nc2c1C(c1ccc(OCC)cc1)C(C#N)=C(N)O2 (configuration not stated)	none
N#Cc1nc(COc2ccccc2)oc1NCc1ccc2c(c1)OCO2	none
CC1(C)CC(=O)C2=C(C1)Nc1ccccc1S2	Dicer processing 4.06
COc1ccc(C2/C(=C(/O)c3ccccc3)C(=O)C(=O)N2CCO)cc1OC (configuration not stated)	none
CCCN1C(=O)C2(/C(=C(/O)c3ccc(OCC)cc3)C(=O)C(=O)N2CC2CCCO2)c2ccccc21 (configuration not stated)	none
Cn1c(-c2c(N)n(Cc3ccccc3)c(=O)c3cc([N+](=O)[O-])ccc23)nc2ccccc21	none
O=S(=O)(NNc1ccc(F)cc1F)c1ccc(Cl)cc1	none
CCOC(=O)c1cc2cc(OC(F)(F)F)ccc2[nH]1	none
Cc1ccc(C(=O)Nc2cnc3sc(C)nn3c2=O)cc1	Dicer processing 4.8
CC1=C(C(=O)OCCOc2ccccc2)C(c2ccccc2OC(C)C)C2=C(CC(C)(C)CC2=O)N1 (configuration not stated)	none
COc1ccc(OCc2nc(-c3cccs3)no2)cc1	none
O=C(C1CC(c2ccc(Cl)cc2)=NO1)N1CCCCC1 (configuration not stated)	none
CCN(Cc1c(C)[nH]c2ccc(C)cc2c1=O)C1CCCCC1	none
Cc1cccc(NC(=S)Nc2c(C)cccc2C)n1	none
COc1ccc(Br)c(C(=O)NN)c1	none
CCOC(=O)Cc1csc(NC(=O)CSc2nc3ccccc3c(=O)[nH]2)n1	none
O=S(=O)(Nc1ccc2c(c1)OCO2)c1ccc(Cl)cc1	none
FC(F)(F)c1ccc(-c2n[nH]c(=S)o2)cc1	none
COc1ccc(C2=NN3C(C2)c2cc(OC)ccc2OC3c2cccnc2)cc1 (configuration not stated)	Dicer processing 4.84
Cc1c(CC(=O)NNS(=O)(=O)c2ccccc2C(F)(F)F)sc2ccc(Cl)cc12	none
C#CCN1C(=O)C(=O)c2cc(Br)ccc21	Dicer processing 4.3
O=S(=O)(NCCc1ccccn1)c1cc(S(=O)(=O)c2ccccc2)cs1	none
COc1ccc(OCC(O)CNC(C)C)cc1 (configuration not stated)	none
Cn1cc(C(=O)Nc2ccc(F)c(F)c2F)c(N)n1	none
O=c1[nH]cc(NCc2ccccc2)c(=O)[nH]1	none
C/C(=N\OC(=O)c1ccc(C(F)(F)F)cc1)c1ccc[nH]1	none
CCN1C(=O)C(O)(CC(=O)c2cccs2)c2ccccc21 (configuration not stated)	none
COc1ccccc1OCCN1C(=O)C(O)(c2c[nH]c3ccccc23)c2ccccc21 (configuration not stated)	none
CC1(C)Cc2c(sc3ncn4nc(-c5ccccc5)nc4c23)C(C)(C)N1	none
COc1ccc(/C=N/NS(=O)(=O)c2ccc(Cl)cc2)cc1OC	Dicer processing 3.54
CC(=O)Oc1cccc(N2Cc3ccccc3C2=O)c1	none
Cc1nn2c(-c3cccc(NS(=O)(=O)c4ccc(Cl)cc4)c3)nnc2c2ccccc12	none
CC(C)(C)c1ccc(OCc2nc(-c3cccnc3)no2)cc1	none
Fc1ccc(NC(=S)Nc2ccccc2)cc1	none
COc1ccc(-c2coc3cc(OCc4ccc(Br)cc4)cc(O)c3c2=O)cc1OC	Dicer processing 3.9
CCCCCOC(=O)C1=C(C)NC2=C(C(=O)CCC2)C1c1cccc(Br)c1 (configuration not stated)	none
COCCNS(=O)(=O)c1ccc(C)c(-c2nnc3c4ccccc4c(C)nn23)c1	none
Cc1ccc(S(=O)(=O)Nc2ccc(Cl)c3cccnc23)cc1	Dicer processing 3.24
O=c1c2cnn(-c3ccccc3)c2nnn1/N=C/c1ccc(OCc2ccccc2)cc1	none
CC(C)CNc1nc2c(c(=O)[nH]c(=O)n2C)n1C(C)C	none
CC(C)(C)C(=O)Nc1cc(Cl)c(Cl)cc1Cl	none
Cc1ccc2ncnc(NC(CO)C(=O)O)c2c1 (configuration not stated)	none
COc1ccc(C2=NN3C(C2)c2ccccc2OC3c2ccc(C)cc2)cc1OC (configuration not stated)	none
Oc1ccccc1N=Nc1c(O)ccc2ccccc12	none
CSc1c(C#N)c(-c2ccccc2)nn1C	none
Cc1ccc(C)c(S(=O)(=O)N(C(=O)c2cccnc2)c2ccc3oc(=O)sc3c2)c1	none
Cn1c(SCC(=O)Nc2ccccc2)nnc1SCC(=O)Nc1ccccc1	none
O=C(O)CCC(NC(=O)OCc1ccccc1)C(=O)O (configuration not stated)	none
COc1ccc(Nc2nc(-c3c(C)nc4ccccn34)cs2)cc1	Dicer processing 3.56
CCCc1nn(C)cc1C(=O)NCC(=O)OCC	Dicer processing 4.8
O=c1oc(-c2cccs2)nc2cccc(F)c12	none
CC(C)(O)C#Cc1ccc(/C=N/Nc2cccc(C(F)(F)F)n2)cc1	none
O=c1c(Cc2ccc(Cl)cc2Cl)c(-c2ccccc2)sc2ccccc12	none
CCCN1C(=O)C(=O)c2cc(Br)ccc21	none
Cn1c2c(c(=O)[nH]c1=O)C(c1ccc(Cl)cc1)C1=C(N2)c2ccccc2C1=O (configuration not stated)	none
Cc1ccccc1-c1nnc2c3ccccc3c(C)nn12	Dicer processing 4.96
